Screening results from PubChem BioAssay.
D2 PAM-1: HTS Assay for Positive Allosteric Modulators of the Human D2 Dopamine Receptor: Primary Screen for Potentiators. HEK293 T-REx D2, calcium flux, EC20 dopamine potentiation. 340,000 tested, 0.34% active. potentiation, % at 10 µM;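 active = potentiation over 3 SD above the plate norm, cut at about 30% in these data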; also: 0% is about no effect
Target sequence (P14416 whole entry, looked up): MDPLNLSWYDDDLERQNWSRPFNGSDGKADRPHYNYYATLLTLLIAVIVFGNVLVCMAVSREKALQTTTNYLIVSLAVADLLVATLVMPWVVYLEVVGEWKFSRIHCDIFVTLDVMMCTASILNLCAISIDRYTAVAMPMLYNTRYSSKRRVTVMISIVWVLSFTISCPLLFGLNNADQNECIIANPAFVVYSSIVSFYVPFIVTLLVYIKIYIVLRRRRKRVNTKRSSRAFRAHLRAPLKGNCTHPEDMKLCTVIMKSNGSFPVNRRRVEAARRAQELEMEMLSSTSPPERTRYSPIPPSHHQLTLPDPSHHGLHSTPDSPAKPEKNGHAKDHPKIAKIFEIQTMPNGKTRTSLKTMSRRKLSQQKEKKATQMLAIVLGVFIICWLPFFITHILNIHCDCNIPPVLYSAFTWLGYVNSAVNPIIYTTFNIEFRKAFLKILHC
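Tetracycline-induced Hek293 Trex D2 cells, force-coupled to calcium, loaded with no-wash calcium dye. Compound added with 180 s kinetic read for agonism, then EC20 dopamine and a further 180 s read for potentiation.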
D2 antag: HTS Assay for Allosteric Antagonists of the Human D2 Dopamine Receptor: Primary Screen for Antagonists; HEK293 TREx D2 cells, calcium flux, dopamine EC80; inhibition, % at 10 µM; D(2) dopamine receptor (Homo sapiens), P14416; 340,000 tested, 2% active; in the data active = inhibition above about 30%; inactive = below that, where a call was filed; also: 0% is about no effect
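In this primary screen, negative modulation is detected by tracking calcium flux after an EC80 dopamine challenge in inducible HEK293 T-REx D2 cells preexposed to test compound for 180 s.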
D2 ag-1: Beta-Arrestin HTS for Positive Allosteric Modulators of the Human D2 Dopamine Receptor: Agonists. D(2) dopamine receptor (Homo sapiens), P14416. DiscoveRx PathHunter D2 beta-arrestin, luminescence, 90 min; 100% = 57 uM dopamine signal. activation, % (concentration not given with the values). 360,000 tested, 0.084% active; in the data active = activation above about 40%; inconclusive = between about 15% and that limit
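Agonist mode: compounds alone added to overnight-plated D2 PathHunter cells for 90 min at 37 C, with 57 uM final dopamine (EC100) defining full response. Beta-arrestin recruitment detected by chemiluminescent reagent, read after 1 h at ambient temperature.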
D2 ag-2: HTS Assay for Allosteric Agonists of the Human D2 Dopamine Receptor: Primary Screen for Agonists; 340,000 tested, 0.53% active; HEK293 T-REx D2 cells, calcium flux agonist mode; D(2) dopamine receptor (Homo sapiens), P14416; activation, % at 2 µM;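 active = activation over 3 SD above normal in the single-dose calcium agonist read, cut at about 30% in these data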; also: 0% is about no effect
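Tetracycline-induced HEK293 Trex cells with D2 receptor force-coupled to calcium signaling, plated overnight at 30 C and loaded with no-wash calcium dye. Calcium flux read kinetically for 180 s after compound addition; responses flag agonists.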
D2 PAM-2: Beta-Arrestin HTS for Positive Allosteric Modulators of the Human D2 Dopamine Receptor: Potentiators; 360,000 tested, 0.23% active; DiscoveRx D2 beta-arrestin cells, luminescence, 90 min; 100% = 57 uM dopamine signal; potentiation, % (no concentration beside the values); in the data active = potentiation above about 50%; inconclusive = mostly about 30% to 49%
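PathHunter beta-arrestin assay in DiscoveRx D2 cells. Compounds were added with an EC20 of dopamine (50 nM final) for 90 min at 37 deg C. Luminescence was read 1 h after detection reagent, with 57 uM dopamine as the EC100 control.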
D3 arrestin ag: qHTS of D3 Dopamine Receptor Agonist: D3 Dopamine Receptor B-arrestin Agonist Confirmatory Assay; shares compounds with D2 ag-2; DiscoveRx D3 beta-arrestin cells, luminescence, 90 min; Potency, µM (titrated, usually from 76.9 µM), for inactives: at the highest dose activation, actives largely listed as activators; 2,300 tested, 4% active;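 also: potency is read from the fitted curve at half-maximal effect; 100% = dopamine control response; nearly all actives have a fitted effect of over 70% in size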
D2 ag-3: qHTS of D3 Dopamine Receptor Agonist: D2 Dopamine Receptor B-arrestin Agonist Counterscreen; shares compounds with D2 ag-2; 2,300 tested, 5.9% active; Potency, µM (doses to about 76.9 µM), for the others: at the highest dose activation, usual class: activators; DiscoveRx PathHunter D2 beta-arrestin, luminescence, 90 min; response scale: percent relative to full dopamine signal; also: potency is read from the fitted curve at half-maximal effect; % of control where 0% means no effect; nearly all actives have a fitted effect of over 70% in size
Starred values were filed as active, the others as inactive; ? = inconclusive; · = not tested or not shown. Rows were chosen to be rich in hits. Some 2.4% of all compounds tested hit in one or more screens of this group. Unless noted, calls follow the shape of the dose curve; as a rule, active = well fitted activation curve with a large enough effect; inconclusive = small, poorly fitted or top-dose-only effect; inactive = flat fitted curve, though single readings scatter.

SMILES	D2 PAM-1	D2 antag	D2 ag-1	D2 ag-2	D2 PAM-2	D3 arrestin ag	D2 ag-3
O=S(=O)(c1ccc(OCC(O)CN2CCN(c3ccccc3O)CC2)cc1)N1CCOCC1 (stereo not given)	-24	69*	?	71*	1	?	28µM*
CCOC(=O)c1sc(NC(=O)CSc2nc(C)cc(C)n2)c(C#N)c1C	1	4	-2	0	-2	·	·
OCCN(CCO)Cc1csc2ccccc12	-4	-3	-5	35*	-16	-8%	-3%
COc1ccccc1OCC(=O)NCCS(=O)(=O)N1CCN(c2ccccc2)CC1	-14	62*	?	44*	15	?	?
CN(C)S(=O)(=O)c1cccc(CNCC2COc3ccccc3O2)c1 (stereo not given)	-27	106*	12	77*	-8	?	29%
O=C(Nc1ccc(F)c(F)c1)C1CCCN1S(=O)(=O)c1cccc2nsnc12 (stereo not given)	4	·	·	0	·	·	·
C=CCc1ccccc1OCC(O)CN1CCN(c2ccccc2OC)CC1 (stereo not given)	-27	-7	1	1	-24	·	·
COc1ccc(NC(=O)NC(C)c2c(-n3cccc3)sc3c2CCN(C)C3)c(OC)c1 (stereo not given)	-10	·	·	1	·	·	·
COc1ccc([C@H]2CC(=O)C=C(c3ccc(O)cc3)C2)cc1OC	9	-10	1	14	10	16%	9%
Cn1c2ccccc2c(=O)c2c(=O)n(-c3ccccc3)c(C3CCCCC3)nc21	-2	2	-1	-1	-1	·	·
CCCn1c(N)c(C(c2ccc(OC)cc2)N2CCN(c3ccccc3)CC2)c(=O)[nH]c1=O (stereo not given)	-10	3	7	43*	-9	-8%	7%
Cc1oc(-c2ccccc2F)nc1CN1CCC(C(=O)NCCc2ccccc2)CC1	-6	·	·	2	·	·	·
COc1ccccc1C1CCN(Cc2cccc(C(=O)N3CCC(O)CC3)c2)CC1	-24	75*	0	75*	-5	-4%	6%
COc1ccccc1N1CCN(CC(O)COc2ccc3c(C)cc(=O)oc3c2)CC1 (stereo not given)	-24	72*	?	25	6	1%	22%
CC1CCC(C(=O)NC(C(=O)OCC(=O)c2ccc(Br)cc2)C(C)C)CC1 (stereo not given)	-17	·	·	-1	·	·	·
Cc1cc(C)cc(-n2c(SCC(N)=O)nc3c([nH]c4ccccc43)c2=O)c1	-1	·	·	·	·	·	·
Cc1ccc2c(Sc3ccc(Cl)cc3)c(C(=O)N3CCCCC3)[nH]c2c1	-1	·	·	-2	·	·	·
COc1ccc2[nH]cc(C3N4CC5(C)CN3CC(C)(C4)C5=O)c2c1 (stereo not given)	-14	-22	0	58*	-3	3%	-2%
CS(=O)(=O)N1CCC(C(=O)Nc2cc(C(F)(F)F)ccc2Cl)CC1	-12	-7	-2	0	-14	·	·
O=C1c2ccccc2C(=O)N1CCc1nc(-c2ccccn2)no1	1	·	1	·	-16	·	·
COc1ccccc1Oc1ccc(S(=O)(=O)N2CCOCC2)cc1S(=O)(=O)N1CCOCC1	-14	1	-4	44*	-4	1%	-1%
CCCCCCc1cc2cc(S(=O)(=O)c3ccc(F)c(Cl)c3)c(=O)oc2cc1O	-7	8	7	34*	13	28µM*	?
O=C(CCc1ccc(S(=O)(=O)N2CCOCC2)cc1)N/N=C/c1ccc(F)cc1F	-6	-12	1	0	-7	·	·
COc1ccc(N2C(=O)Cc3cc(OC)c(OC)cc3C2c2ccc(F)cc2)cc1 (stereo not given)	-5	·	·	1	·	·	·
Cc1cc(C)cc(-n2cnc3cc(C(=O)NC4CCCCCC4)ccc32)c1	3	·	·	2	·	·	·
SMILES	D2 PAM-1	D2 antag	D2 ag-1	D2 ag-2	D2 PAM-2	D3 arrestin ag	D2 ag-3
Brc1ccc(-c2cn3nc4c(nc3n2)CCCC4)cc1	-7	8	-1	0	-10	·	·
Cc1ccc2nc(SC(Cc3cc(Cl)ccc3Cl)C(=O)O)[nH]c2c1 (stereo not given)	3	·	·	1	·	·	·
COc1ccc(CNC(=O)c2cc(-c3cccs3)nc3ccccc23)c(OC)c1	-4	·	·	-1	·	·	·
CC(=O)c1ccc(N2C(=O)N(Cc3cccc(C(F)(F)F)c3)c3ccccc3S2(=O)=O)cc1	-5	·	·	1	·	·	·
CCC(C)C(NC(=O)C1CCC(=O)N1C(=O)OCc1ccccc1)C(=O)NC(Cc1ccccc1)C(N)=O (stereo not given)	·	-20	5	2	2	·	·
Cn1c(=O)c2sccc2n2c(CCCC(=O)Nc3ccc(Oc4ccc(Cl)cc4)cc3)nnc12	-6	·	·	0	·	·	·
CCCn1c(N2CCN(C(=O)Nc3ccc(Cl)cc3)CC2)nc2ccccc21	·	·	?	·	7	13%	?
CCOc1cccc(-c2c(C(=O)N/N=C/c3sccc3C)nnn2-c2nonc2N)c1	5	3	2	1	-6	·	·
O=C(CSC1=NS(=O)(=O)c2cc(Cl)ccc2N1)NCCc1ccccc1	-20	21	2	41*	8	8%	6%
Cc1cc(-c2ccc(C)c(S(=O)(=O)NCCC(C)N3CCCCCC3)c2)on1 (stereo not given)	3	4	1	-1	-8	·	·
CCN(CC)S(=O)(=O)c1ccc(NC(=O)c2cc(C(=O)OC)cc([N+](=O)[O-])c2)cc1	-19	0	3	46*	5	9%	4%
CCc1noc(C)c1C(=O)NNC(=O)c1ccccc1	-8	-11	-3	0	0	·	·
Cc1ccccc1-c1nnc(CN2CCN(c3ccccn3)CC2)o1	-19	·	·	·	·	·	·
COc1ccccc1NC(=O)N1CCN(C)CC1	-11	-1	1	1	-4	·	·
